Screening data as filed in PubChem BioAssay.
The list is not random: actives were taken first. Their share in the collection is about 1.3%.
hERG WT inh – inhibitors of human wildtype KCNH2 potassium channel; U2OS, BacMam KCNH2, thallium flux FluxOr; active compounds read low; activity change, % at 1.84 µM; 340,000 compounds, 0.37% hits; AID 720551;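 active = maximum activity change below -70%; inconclusive = maximum activity change between -70% and -50%; inactive = maximum activity change above -50%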; note: % is set by controls: 0 for no effect and ±100 for the full control effect
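U2OS cells were transduced with wild-type KCNH2 virus (2.03 x 10^8 / mL) for 4 h at room temperature, then cultured overnight at 37 C. Thallium flux was read with FluxOr dye. Rate constants were normalized to DMSO controls.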
KCNH2 3.1 inh – inhibitors of human KCNH2 3.1 potassium channel isoform | activity change, % (tested at about 1.8 µM) | 340,000 compounds, 0.95% hits | U2OS KCNH2 3.1, thallium flux FluxOr; active compounds read low;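 active = maximum activity change below -70%; inconclusive = maximum activity change from -70% to -50%; inactive = maximum activity change above -50%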;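 note: thallium influx rate constant from kinetic fluorescence after stimulation buffer; % is set by controls: 0 for no effect and ±100 for the full control effect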
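Channel expression came from 3.1 mutant virus (1.77 x 10^8 /mL) applied to suspended U2OS cells for 4 h. Flux was tracked with FluxOr dye plus Red40 quencher, and kinetic rate constants normalized to controls.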
Rango complex inh – inhibitors of Rango-importin beta complex formation | Potency, µM (doses to about 92.2 µM), for inactives: at the top dose inhibition of complex formation | 340,000 compounds, 0.031% hits | Q14974 | Rango CFP/YFP FRET sensor + importin beta, 45 min;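 note: potency is the fitted concentration of half-maximal effect; 0% = DMSO wells and 100% = buffer wells lacking importin beta; nearly all actives have a fitted effect of over 15% in size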
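FRET biosensor (snurportin 1 IBB flanked by EYFP and cerulean), 50 nM, with compound 5 min, then 0.125 microM importin beta in PBS, 1 mM DTT, 0.02% Tween-20, 0.1% BSA. CFP/YFP ratio read after 45 min at room temperature; pre-read flags interference.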
Rango release inh – inhibition of RanGTP-driven Rango-importin beta dissociation; Biochemical FRET Rango-importin beta, RanGTP-induced dissociation; Potency, µM (titrated, usually from 46.1 µM), inactives show at the highest dose activity change, negative = inhibition; 340,000 compounds, 0.071% hits; note: potency is the fitted concentration of half-maximal effect; % of control where 0% means no effect; nearly all actives have a fitted effect of over 45% in size
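Rango FRET biosensor (snurportin-1 IBB flanked by N-terminal EYFP and C-terminal CFP10) at 0.1 uM, with 0.25 uM importin beta in PBS, 1mM DTT, 0.02% Tween-20, 0.1% BSA. 0.6 uM Ran, 2mM GTP and 0.2 uM RCC1 were then added for 45 min at room temperature. Inhibition read as loss of FRET rise.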
* = called active by the depositor; ? = inconclusive; . = no result given. Unless noted, calls come from the whole dose curve.

SMILES	hERG WT inh	KCNH2 3.1 inh	Rango complex inh	Rango release inh
ON=C1c2ccccc2-c2cc(Br)ccc21	-9.3	-3.0	-1.1%	-4.5%
CC(C)(C)n1cnc2cc(NCc3ccc(Br)cc3)ccc21	23.0	-95.7*	0.1%	16.9%
COc1ccc(-c2ccnc3nc(N4CCOCC4)nn23)cc1	-4.2	-107.5*	-4.4%	-6.1%
CC1CC(C)(C)NCc2ccccc21 (centres undefined)	14.4	-89.3*	-3.5%	1.6%
Cc1ccc(CC(=O)OC(C)C(=O)NC2CCCCC2C)cc1C (centres undefined)	14.2	10.3	0.0%	10.7%
CCN(CC)S(=O)(=O)c1cccc(C(=O)OCC(=O)Nc2ccc3c(c2)c2ccccc2n3CC)c1	-119.1*	9.2	-5.3%	6.3%
O=C(Nc1ncc(Cc2ccc(SC(F)F)cc2)s1)c1ccc(OC(F)F)cc1	3.6	-81.8*	-0.1%	14.3%
COC(=O)c1ccc(OS(=O)(=O)N(C)C)cc1	-226.5*	-11.1	-1.2%	0.4%
Cc1ccc(CN2CCN(Cc3ccc(-n4cccn4)cc3C)CC2CCO)cc1 (centres undefined)	-91.1*	-158.3*	-1.7%	3.7%
CCC1C(=O)CC(c2ccco2)NC1c1ccco1 (centres undefined)	-9.5	-6.1	-0.7%	-3.2%
COC(=O)c1cc(Cl)c(NC(=O)/C=C/c2ccc(OC)c(OC)c2)cc1OC	-2.8	2.6	?	?
COc1ccccc1NC(=O)CSc1nnc(CC(=O)Nc2ccccc2F)n1C	3.8	-0.9	-1.7%	-5.3%
CC(C)[C@H](N[C@@H](C)c1ccccc1)c1c(O)ccc2ccccc12	8.4	-6.8	-1.6%	-3.0%
N=c1ncn(C2OC(CO)C(O)C2O)c2nc(Br)[nH]c12 (centres undefined)	-227.8*	-167.9*	.	.
O=C(Nc1cccc(S(=O)(=O)N2CCOCC2)c1)C1CCCC1	39.3	13.0	-0.1%	18.8%
COc1ccc(C(=O)OCC(=O)Nc2cccc(S(=O)(=O)NC3=NCCCCC3)c2)cc1[N+](=O)[O-]	28.6	12.3	0.5%	1.6%
COc1ccccc1N1CCN(CCCC(=O)c2ccc(F)cc2)CC1	44.9	-70.4*	3.8%	-10.1%
CC(C)[C@@H](C(=O)NC1CCN(Cc2ccccc2)CC1)N1C(=O)N2CCc3c([nH]c4ccccc34)[C@@]2(C)C1=O	?	-86.8*	?	-7.0%
CCCCCCSc1cc(-c2nc3cc(C)ccn3c2NCCCC)ccc1OC	-80.3*	-110.6*	?	-10.5%
COC(=O)CNS(=O)(=O)c1ccc(C)cc1	1.4	4.2	-1.1%	1.6%
O=C(OCc1nnc(-c2ccc(Cl)cc2)o1)c1ccncc1	-9.2	28.2	0.1%	-11.9%
N#Cc1ccc(OCC(O)CN2CCN(c3ncc(C(F)(F)F)cc3Cl)CC2)cc1 (centres undefined)	?	-100.5*	0.2%	-3.6%
CCCc1cc(=O)oc2cc(OCC(=O)NCCN3CCOCC3)c(Cl)cc12	-8.8	17.6	.	.
O=C(c1cccn2c(=O)c3cc(Cl)ccc3nc12)N1CCN(Cc2ccc3c(c2)OCO3)CC1	7.9	-82.8*	?	?
COc1ccc(-c2cccc(-c3cc(=O)oc4cc(OC)cc(OC)c34)c2)cc1	4.8	?	-0.1%	-0.7%
SMILES	hERG WT inh	KCNH2 3.1 inh	Rango complex inh	Rango release inh
CC(/C=N/NC(=O)CN1CCN(Cc2ccc(Cl)cc2)CC1)=C\c1ccco1	-28.6	-74.1*	0.2%	-3.8%
CC(C)CC(=O)N1CCN(Cc2ccc3c(c2)OCO3)CC1	-132.5*	16.3	0.5%	0.8%
CCC(=O)N1c2ccc(S(=O)(=O)N3CCN(CC)CC3)cc2CC1C (centres undefined)	-0.5	4.3	0.2%	8.4%
COc1cc(C2NC(=O)NC(O)(C(F)(F)F)C2C(C)=O)cc(OC)c1OC (centres undefined)	-185.6*	-3.4	0.1%	-7.7%
CCOc1cc(CN2CCCC(CNC(=O)c3ccc(F)cc3)C2)ccc1OC (centres undefined)	18.5	?	-4.8%	16.4%
COCCCNC(=O)Cc1ccc(S(=O)(=O)N2CCOCC2)s1	9.0	-1.0	-2.2%	-11.4%
Cc1noc(C)c1C(c1ccccc1)S(=O)(=O)c1ccccc1 (centres undefined)	-140.2*	-18.0	-0.3%	12.5%
CC1CCCCN1C(=S)Nc1ccc(S(=O)(=O)N2CCCCC2)cc1 (centres undefined)	-1.1	3.6	.	.
O=C(Nc1cccc(S(=O)(=O)N2CCCCC2)c1)C1COc2ccccc2O1 (centres undefined)	3.5	4.0	-1.2%	36.2%
